Sampled rows, rich in hits. Any-hit rate of the full collection: about 3.6%.
mHTT-CaM PPI inh = inhibitors of human mutant huntingtin-calmodulin interaction; P42858; inhibition, % at 15 µM; actives 3.6% (n = 190,000); AID 1671202; AlphaScreen His-mHTT/GST-CaM binding, luminescence;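 further: 0% = both proteins with DMSO and 100% = one protein alone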
Pf apPOL inh = Pf-apPOL DNA polymerase inhibition; Recombinant Pf-apPOL, molecular beacon fluorescence, 1.5 h; inhibition, % at 10 µM; actives 0.25% (n = 210,000)
An asterisk follows results filed as active; ! = repeats disagree. No stated cut-off is given here; in the data, active means inhibition above about 50%; inactive means the rest.

Screening COc1ccc(-c2n[nH]c3c2C(c2ccc(OC)cc2)N(c2ccccc2)C3=O)cc1 (configuration not stated) returned mHTT-CaM PPI inh 43 and Pf apPOL inh -2.
For O=C(NC1CC1)c1csc(COc2ccc(Cl)cc2)n1 the results were mHTT-CaM PPI inh -3 and Pf apPOL inh -10.
`C[C@@H](c1ccccc1)N1C[C@H](COCc2ccccc2)Oc2cc(N3CC[C@@H](O)C3)ccc2S1(=O)=O` gave mHTT-CaM PPI inh 52* and Pf apPOL inh -7.
COc1cc(C(=O)Nc2ccc(-c3nc4cc(C)ccc4o3)cc2C)cc(OC)c1OC was read as mHTT-CaM PPI inh 5 and Pf apPOL inh 0.
Screening Cc1ccccc1NC(=O)N1CC=C(c2cn(C(C)C)c3ncccc23)CC1 returned mHTT-CaM PPI inh 27 and Pf apPOL inh -6.
For O=C(Nc1ncn[nH]1)c1ccc2nc(-c3ccco3)c(-c3ccco3)nc2c1 the results were mHTT-CaM PPI inh 34 and Pf apPOL inh 8.
`CC(C)(C)N=C1Nc2ccccc2NC12CCCN(C(=O)NCc1ccco1)C2` (configuration not stated) gave mHTT-CaM PPI inh 30 and Pf apPOL inh 4.
COc1cc2c(cc1OC)C(COc1ccc3c(C)cc(=O)oc3c1)N(C(=O)c1ccc(Cl)cc1)CC2 (configuration not stated) was read as mHTT-CaM PPI inh 0 and Pf apPOL inh 0.
For O=C(Nc1cccc(Cl)c1)c1cc(S(=O)(=O)NCCc2ccccc2)ccc1F the results were mHTT-CaM PPI inh 51* and Pf apPOL inh -4.
For O=S(=O)(c1ccc2c(c1)CCCC2)N1CCC(CN2CCCCC2)CC1 the results were mHTT-CaM PPI inh 5 and Pf apPOL inh -2.
Screening CCC(=O)N1CCN(c2ccc(F)cc2)C(=O)C1C (configuration not stated) returned mHTT-CaM PPI inh -4 and Pf apPOL inh 0.
`CCCCC1CCC(C(=O)Nc2c3c(nn2-c2ccc(OC)cc2)CS(=O)(=O)C3)CC1` (configuration not stated) gave mHTT-CaM PPI inh 58* and Pf apPOL inh 1.
`Cc1nc(C(=O)NCCCN2CCCC2)c(C)n1C1CCN(S(C)(=O)=O)CC1` gave mHTT-CaM PPI inh 14 and Pf apPOL inh -6.
Cc1ccc(N2CCN(S(=O)(=O)c3ccc(Cl)c(Cl)c3)CC2)nn1 was read as mHTT-CaM PPI inh -10 and Pf apPOL inh -8.
`CC(=O)Nc1ccccc1NC(=O)COc1ccccc1` gave mHTT-CaM PPI inh -7 and Pf apPOL inh 5.
CCN=C1S/C(=C/c2cn(C(=O)CC)nc2-c2ccc(F)cc2)C(=O)N1CC was read as mHTT-CaM PPI inh -1 and Pf apPOL inh -6.
`CC(C)C(=O)NCCc1csc(C2CCN(C(=O)C3CCCCC3)CC2)n1` gave mHTT-CaM PPI inh -2 and Pf apPOL inh -6.
`O=C(Nc1cccnc1)C1C(c2ccccc2)C1(Cl)Cl` (configuration not stated) gave mHTT-CaM PPI inh -7 and Pf apPOL inh -3.
For COc1ccccc1C1N(c2ccc(Cl)c(Cl)c2)C(=O)C2CCCN21 (configuration not stated) the results were mHTT-CaM PPI inh 100* and Pf apPOL inh 0.
O=C(CSc1nnc(CNC(=O)c2ccco2)o1)Nc1cc(C(F)(F)F)ccc1Cl was read as mHTT-CaM PPI inh 2 and Pf apPOL inh -1.
N#CC1=C(N)SC(N)=C(C#N)C1c1cccc(Cl)c1 was read as mHTT-CaM PPI inh 74* and Pf apPOL inh 4.
For CC1CCc2cc(F)cc3c(O)c(C(=O)NCCN4CCOCC4)c(=O)n1c23 (configuration not stated) the results were mHTT-CaM PPI inh 26 and Pf apPOL inh -83.
For CC(C)C(=O)Nc1ccc(C2(C(=O)N3CCCC3)CCCCC2)cc1 the results were mHTT-CaM PPI inh 13 and Pf apPOL inh 8.
Screening CC(=O)c1cccc(NC(=O)CSc2nnnn2-c2ccccc2Cl)c1 returned mHTT-CaM PPI inh 2 and Pf apPOL inh -7.
Screening N#Cc1cccc(N=c2oc3ccccc3cc2C(=O)Nc2ccccc2)c1 returned mHTT-CaM PPI inh 4 and Pf apPOL inh -4.
CC(C)(C)n1nc2c(c1-n1cccc1)CN(C(=O)c1cc(-c3ccco3)[nH]n1)C2 was read as mHTT-CaM PPI inh 99* and Pf apPOL inh 82*.
Screening CCNC(=O)c1cc2c(=O)n3ccccc3nc2n(Cc2ccco2)c1=N returned mHTT-CaM PPI inh 18 and Pf apPOL inh 16.
`COc1ccc(-c2c3c(=O)n(C)c(=O)n(C)c3cn2Cc2ccc(Cl)cc2)cc1` gave mHTT-CaM PPI inh 76* and Pf apPOL inh 10.
Screening O=C(O)c1cc(Cl)ccc1-c1ccc(/C=C/c2cc(C(F)(F)F)[nH]c(=O)n2)o1 returned mHTT-CaM PPI inh 13 and Pf apPOL inh -1.
`Cc1ccc2ncc3c(=O)n(CC(=O)Nc4cccc(F)c4)[nH]c3c2c1` gave mHTT-CaM PPI inh 81* and Pf apPOL inh 0.
Screening O=[N+]([O-])c1cc(F)c(N2CCCCCC2)cc1N1CCCC1 returned mHTT-CaM PPI inh 72* and Pf apPOL inh -6.
Screening CN(C1=CC(=O)c2ccccc2C1=O)c1ccccc1 returned mHTT-CaM PPI inh 60* and Pf apPOL inh 5.
CCCCCCCCN1C(=O)CCC1=O was read as mHTT-CaM PPI inh -9.
For O=C(CC(NCc1ccccn1)C(=O)O)Nc1cc(Cl)ccc1Cl (configuration not stated) the results were mHTT-CaM PPI inh 100* and Pf apPOL inh -1.
For CC(=O)NC1=NC(=O)/C(=C/c2c(C)n(Cc3ccc(F)cc3)c3ccccc23)S1 the results were mHTT-CaM PPI inh 100* and Pf apPOL inh -3.
Screening O=C(O)c1cccc(S(=O)(=O)Nc2ccc(NS(=O)(=O)c3cccc(C(=O)O)c3)cc2)c1 returned mHTT-CaM PPI inh 0 and Pf apPOL inh -1.
`COc1ccc(C(O)=C2C(=O)C(=O)N(CCCO)C2c2ccc(N(C)C)cc2)cc1` (configuration not stated) gave mHTT-CaM PPI inh 6 and Pf apPOL inh -4.
CN(CC(=O)Nc1ccccc1F)S(=O)(=O)c1ccc2[nH]c3c(c2c1)CCCC3 was read as mHTT-CaM PPI inh 37 and Pf apPOL inh -3.
For O=C(CSc1cn(CCNC(=O)c2ccccc2F)c2ccccc12)NCc1ccco1 the results were mHTT-CaM PPI inh 13 and Pf apPOL inh 0.
Screening O=S(=O)(Nc1ccc(F)cc1)c1cccn2cnnc12 returned mHTT-CaM PPI inh 45 and Pf apPOL inh 62*.
Cc1ccc2ncn(C3CCN(C(=O)COc4ccccc4)CC3)c2c1 was read as mHTT-CaM PPI inh -6 and Pf apPOL inh -5.
CCn1nccc1C(=O)N1CCCC(c2cc(-c3ccccc3)n[nH]2)C1 (configuration not stated) was read as mHTT-CaM PPI inh 10 and Pf apPOL inh -4.
Cc1nc(C2CCCN(Cc3cccc4[nH]ccc34)C2)n[nH]1 (configuration not stated) was read as mHTT-CaM PPI inh 18 and Pf apPOL inh -7.
For Cc1nc2c(C(=O)NC3CCCCC3)cnn2c(C)c1Cc1cccc(Cl)c1 the results were mHTT-CaM PPI inh 61* and Pf apPOL inh 12.
For O=C(Nc1ccc2nc(-c3ccccn3)c(-c3ccccn3)nc2c1)N1CCOCC1 the results were mHTT-CaM PPI inh 7 and Pf apPOL inh -2.
Screening Cc1ccc(CCNC(=O)CN2N=C(c3ccc(Cl)cc3)CCC2=O)cc1 returned mHTT-CaM PPI inh 65* and Pf apPOL inh -13.

Source: PubChem BioAssay
